Measurements published in PubChem BioAssay AID1030 (National Center for Advancing Translational Sciences (NCATS), 2008).
Hit rate of the full screen: of about 220,000 compounds, about 16,000 (7.3%) were called active. About 25% were inconclusive and are not listed. The sample holds actives, similar compounds and a random draw of the others, so the mix is not that of the screen. The call rests on the fitted dose curve; in most records, active means well fitted inhibition curve with a large enough effect (not every such curve was filed as active); inconclusive means small, poorly fitted or top-dose-only effect, or another doubt; inactive means no such curve, though single readings can be large or run the other way.

Biological target: Aldehyde dehydrogenase 1A1 (Homo sapiens) (UniProt P00352)
Sequence (P00352 whole entry, looked up): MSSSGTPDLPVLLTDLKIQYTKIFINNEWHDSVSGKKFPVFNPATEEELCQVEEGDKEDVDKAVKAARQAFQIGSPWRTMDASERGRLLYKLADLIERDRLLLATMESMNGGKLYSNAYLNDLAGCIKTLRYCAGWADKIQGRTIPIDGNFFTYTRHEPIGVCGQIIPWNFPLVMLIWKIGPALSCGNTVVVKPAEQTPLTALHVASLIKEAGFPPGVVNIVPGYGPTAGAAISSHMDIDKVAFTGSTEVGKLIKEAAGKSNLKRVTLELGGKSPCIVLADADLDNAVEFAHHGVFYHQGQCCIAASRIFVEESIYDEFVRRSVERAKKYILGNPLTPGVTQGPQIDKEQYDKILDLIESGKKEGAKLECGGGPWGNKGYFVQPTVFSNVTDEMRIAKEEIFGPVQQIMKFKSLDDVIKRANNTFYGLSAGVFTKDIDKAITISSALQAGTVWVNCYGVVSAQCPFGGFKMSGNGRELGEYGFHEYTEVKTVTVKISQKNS
Assay: qHTS Assay for Inhibitors of Aldehyde Dehydrogenase 1 (ALDH1A1);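 on activity, negative = inhibition: plate controls were no enzyme wells and a reference inhibitor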
Conditions: Purified ALDH1A1, NADH fluorescence, propionaldehyde substrate; series mostly up to 75.3 µM; activity, negative = inhibition: at the top concentration
Potency means the concentration at half of the fitted maximal effect.

activity, negative = inhibition, inactive:
COc1cc(OC)c2c(-c3cccc(-c4cccc(N)c4)c3)cc(=O)oc2c1 10.4%, Cc1ccc(/C=N/NC(=O)Cn2nc(C)c(Br)c2C)o1 1.11%, Cc1cc(C(=O)NNC(=O)c2cccc(S(=O)(=O)N3CCOCC3)c2)c2ccccc2n1 4.23%, CCN(CC)C(=O)Cn1cc(S(=O)(=O)CC(=O)NCc2ccc3c(c2)OCO3)c2ccccc21 -3.66%, C/C(=C\c1ccco1)CN1CCC(N2CCC(C(=O)N3CCOCC3)CC2)CC1 -2.56%, O=C(Nc1cccc2ncccc12)C(Cl)(Cl)Cl 3.17%, C/C(=N/OC(=O)c1c(-c2c(F)cccc2Cl)noc1C)c1cnccn1 -4.17%, O=C(CCc1ccccc1)NNC(=O)c1ccc(Br)cc1 2.23%, NC(=O)C1CCN(C2OC(=O)c3ccccc32)CC1 (stereo not given) -5.84%, Cc1nn(CCOc2ccccc2)c(=O)n1-c1ccccc1F -4.02%, CCOC(=O)c1ccc(NC(=S)Nc2cc(C)cc(C)n2)cc1 8.93%, COc1ccc(NC(=O)c2sc(N)nc2-c2ccccc2)cc1 7.79%, COc1ccc(OC)c(-n2c(=S)[nH]c3cc(C(=O)N4CCCCC4)ccc3c2=O)c1 -1.79%, CCc1nnc(NC(=O)CSc2nc(SC)ns2)s1 3.53%, O=C(O)CSCC(=O)Nc1ccc(C(F)(F)F)cc1 -4.77%, CCOC(=O)c1ccc(NC(=O)Cn2nnc(-c3ccc(C)cc3)n2)cc1 0.713%, Cc1sc2nc(CSCC(=O)Nc3c(Cl)cccc3Cl)[nH]c(=O)c2c1C -7.94%, CC1CCC2(CC1)NC(=O)N(Cc1nnc(-c3cccs3)o1)C2=O (stereo not given) -3.25%, Cn1nnnc1SCC(=O)NNC(=O)c1ccc(Br)cc1 10.7%, CN(CC(=O)NCCc1ccccn1)S(=O)(=O)c1ccc(Cl)cc1 -1.89%, CN1CCN(S(=O)(=O)c2cccc(C(=O)N3CCc4ccccc43)c2)CC1 -2.83%, O=C1CC(=O)Nc2cc(S(=O)(=O)N3CCN(c4cccc(C(F)(F)F)c4)CC3)ccc2N1 -2.99%, CC(C)OCCCNC(=O)c1cc(Sc2ccc(F)cc2)nc2ccccc12 -5.97%, Cc1ccc(C(=O)NCC2CCCO2)o1 (stereo not given) 7.91%, Cc1cc([N+](=O)[O-])c(-c2ccc(/C=N/n3cnnc3)o2)cc1Cl 4.82%, CC1=C(C(=O)Nc2ccc(Cl)cc2)C(c2ccco2)NC(=O)N1 (stereo not given) 7.11%, COc1ccc(N=Nc2ccc(O)c(P(=O)(c3ccccc3)c3ccccc3)c2)cc1 6.87%, COC(C)C(C(=O)OCC1=CCN2CC[C@H](O)[C@@H]12)C(C)C (stereo not given in full) 10.3%, CCCCC1=CC2=CC(=O)C(C)(OC(=O)CC)C(=O)C2=CN1CCCOC(C)C (stereo not given) -5.05% [at 13.5 µM], COc1ccc(N2C(=O)C(CC(=O)Nc3ccc(F)cc3)N(CCc3cccs3)C2=O)cc1 (stereo not given) -2.98%, CC1(C)CC(N(Cc2ccccc2)C(=O)Cc2ccccc2)CCO1 (stereo not given) 8.75%, O=C(Nc1cccnc1)c1ccc(Cl)c([N+](=O)[O-])c1 6.15%, Cn1c(CCC(=O)Nc2ccccc2F)nnc1SCC(=O)Nc1ccccc1Cl 3.73%, COc1cccc(C(=O)N2CCCC(CCC(=O)NCc3ccc(F)c(F)c3)C2)c1 (stereo not given) -7.32%, COC(=O)c1cccnc1NC(=S)NC(C)C 1.85%, O=C(NC1CC1)C1CCCN(C(=O)NC2CCCCC2)C1 (stereo not given) 2.75%, O=C(NCc1cccnc1)c1cccc(-c2cc3ccccc3oc2=O)c1 -7.95%, CC1CN(C(=S)SCC(=O)c2ccccc2)CC(C)O1 (stereo not given) 0.843%, CCOC(=O)CNC(=O)c1nn(-c2cccc(OC)c2)c(=O)c2ccccc12 -2.61%, c1ccc(CCn2nnnc2CN2CCN(C3CCCC3)CC2)cc1 -1.52%, O=C(COC(=O)Cn1cnc2ccccc2c1=O)NCc1ccccc1Cl -14.8%, CC1CCN(S(=O)(=O)c2ccc(S(=O)(=O)NCc3cccnc3)cc2)CC1 -2.72%, CCOC(=O)c1c(C)[nH]c2c1-c1ccccc1C(=O)C2=O 4.42%, O=C(CC(NS(=O)(=O)c1ccc(Cl)cc1)c1ccco1)NC1CCCC1 (stereo not given) 6.1%, O=C(O)CC(SCC(=O)Nc1ccc(Br)cc1)C(=O)O (stereo not given) -4.63%, [O-][n+]1onc2c1CCc1[nH]c(-c3ccccc3)nc1-2 16.4%, O=C(NCc1ccccc1)C1=C[C@H](C2CC2)C[C@H](OCc2ccc(CO)cc2)O1 -12.3%, CC(=O)c1c(C)[nH]c(C(=O)OCC(=O)Nc2cc(S(=O)(=O)N3CCCCC3)ccc2C)c1C 5.1%, Cc1ccc(-c2cc(C(=O)N3CCc4ccccc4C3)no2)cc1 -6.72%, Cc1ccc(NC(=O)Nc2nnc(-c3ccncc3)s2)cc1 -11.3%, COc1ccccc1N1CCN(Cc2ccc(OC)c3ccccc23)CC1 -4.71%, O=C(c1ccc(Cl)c([N+](=O)[O-])c1)N1CCN(c2ccccc2)CC1 1.09%, CCOc1ccc(OCc2cccc(C(=O)N(CC)CC)c2)cc1 -11.7%

Potency, active:
COCCNC(=S)c1ccc(OC)cc1 20 µM, COC(=O)c1cc(C(=O)OC)cc(N2C(=O)CC(N3CCN(c4ccccc4)CC3)C2=O)c1 (stereo not given) 31.6 µM, Cc1occc1C(=O)N1CCCc2ccccc21 31.6 µM, COc1ccc(OCc2n[nH]c(=S)n2N)cc1 4.47 µM, C[C@@H](Nc1nc(-c2ccccc2)nc2c1oc1ccccc12)C(=O)O 7.08 µM, COc1ccc(OCC(=O)Nc2nnc(-c3ccco3)s2)cc1 22.4 µM, CCOC(=O)c1c(NC(=O)CSc2nnc(Cc3csc(N)n3)n2C)sc(C)c1C 7.94 µM, Cc1ccc(Oc2ccc3c(c2)C(=O)N(c2cccc4cccnc24)C3=O)cc1 11.2 µM, CS(=O)(=O)c1ccc2nc(NC(=O)C3C4C=CC(C4)C3C(=O)O)sc2c1 (stereo not given) 5.62 µM, S=C(Nc1ccc(Br)cc1Cl)NC1CCN(Cc2ccccc2)CC1 0.631 µM, COCCn1c(C)cc(C2=NNC(=Nc3ccc(F)cc3)SC2)c1C 10 µM, CCOC(=O)c1sc(=S)n2c1[nH]c(=O)c1ccc(C(=O)OC)cc12 8.91 µM
